Calb FLC – affects C. albicans growth with fluconazole. C. albicans CaCi-2 (fluconazole-resistant clinical isolate) + fluconazole, Alamar Blue growth, 48 h. growth inhibition, % (test concentration not listed). 300,000 tested, 0.57% active. AID 1979;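 active = growth inhibition above about 58% in most replicates, limit read from the data, passing the limit was not always enough; inconclusive = exactly half the replicates above a set limit; inactive = most replicates below a set limit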;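 also: all wells also contain fluconazole at 8 µg/ml as a sub-toxic cotreatment; 0% = median of DMSO wells and 100% = median of geldanamycin control wells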
SKKanGAS inh – inhibitors of SKKanGAS S. pyogenes growth in kanamycin (SK-promoter or general growth effect); BacTiter-Glo, 6 h; inhibition, % at 7.5 µM; 300,000 tested, 1.3% active;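 active = mean replicate score, as percent of positive control median, at least 50; inconclusive = mean below 50 but one replicate at or above 50; inactive = mean and every replicate below 50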;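 also: strain carries kanamycin resistance gene driven by streptokinase promoter and grows in 40 µg/ml kanamycin; loss of luminescence reflects streptokinase promoter inhibition or plain growth inhibition; 0% = median of DMSO wells and 100% = positive control at its reference dose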
PfHsp90 set2 – reduces growth (ATP signal) of yeast expressing P. falciparum Hsp90. 310,000 tested, 0.32% active. S. cerevisiae expressing PfHsp90, BacTiter-Glo ATP, 48 h; yeast lacking PDR1 and PDR3 efflux regulators. inhibition, % at 9.4 µM;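 active = every replicate shows inhibition above about 80%, whatever the replicate mean, limit read from the data; inconclusive = mean inhibition reaches the set limit but some replicate falls short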;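 also: 0% = DMSO neutral controls and 100% = 20 µM radicicol positive controls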
TIM10 inh – growth inhibitors of TIM10 yeast strain; S. cerevisiae TIM10 strain growth, BacTiter-Glo luminescence, 24 h; inhibition, % at 10 µM; 330,000 tested, 1.4% active;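 active = inhibition of 40% or more at the single tested concentration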;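 also: wild-type TIM10 isogenic control strain grown at permissive 25 °C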
tim10-1 inh – growth inhibitors of tim10-1 mutant yeast. S. cerevisiae tim10-1 ts strain growth, BacTiter-Glo, 24 h. inhibition, % at 20 µM. 330,000 tested, 2.2% active. AID 463190;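 active = inhibition of at least 40%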;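 also: mutant grown at 25 °C; 0% = DMSO wells with yeast and 100% = wells holding no yeast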
tim23-1 inh – tim23-1 yeast growth inhibition | S. cerevisiae tim23-1 growth, BacTiter-Glo luminescence, 24 h | inhibition, % at 20 µM | 330,000 tested, 1.3% active;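 active = growth inhibition of the mutant yeast at or above 50%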;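 also: temperature-sensitive mutant grown at 25 °C; plate controls were DMSO-treated mutant yeast for no effect and medium wells lacking yeast for full effect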
Numbers without * were called inactive; ? = inconclusive; · = not tested or not shown; ! = not confirmed by another sample. Compounds with a hit are over-represented: about 4.7% of the library has one in this group of screens.

SMILES	Calb FLC	SKKanGAS inh	PfHsp90 set2	TIM10 inh	tim10-1 inh	tim23-1 inh
CC(C)CCOC(=O)C[N+](C)(C)CCOC1CC2CCC1(C)C2(C)C (stereo unspecified)	102.7*	1.7	1.3	-5.5	-2.1	8.1
Nc1c2c(nc3sc4c(c13)CCCCC4)CCCCC2	95.2*	-1.6	-5.0	9.3	18.8	29.1
COc1cccc(COC(=O)CCNC(=O)c2ccc(Cl)cc2)c1OC	3.6	-13.7	19.7	-11.4	-4.3	22.3
O=C(N/N=C/c1ccc(F)cc1)c1c(O)c2ccccc2[nH]c1=O	-2.7	94.5*	35.0	23.4	-7.0	23.7
Cc1nc(N(C)Cc2ccccc2)c2nnn(Cc3ccccc3)c2n1	-10.1	27.7	23.1	10.3	17.7	24.6
CC[C@]12c3[nH]c4ccc(OC)cc4c3CCN1C(=O)C(CC(=O)NCCCN(C)C)C[C@@H]2C(=O)N1CCN(C(=O)c2ccco2)CC1 (stereo partly specified)	·	·	7.1	-17.4	-4.8	13.8
Cn1c2ccsc2c2ncn(Cc3ccccc3F)c(=O)c21	·	·	-20.9	11.4	-0.5	-13.0
CCCCCCCC(=O)NNC(=O)c1c(O)c2ccccc2n(CCC)c1=O	-2.8	111.3*	24.5	-3.7	-9.0	17.5
COc1cccc2c(SCC(=O)N/N=C/c3ccc(O)c(O)c3)cc(C)nc12	92.3*	20.3	4.0	·	·	·
O=S(=O)(Nc1ncccn1)c1ccc(NC(=S)N2CCN(Cc3ccc(F)cc3Cl)CC2)cc1	2.8	3.4	10.3	-3.7	0.6	3.6
O=C(Nc1cc(Br)c(O)c(Br)c1)c1cccc(NC(=O)c2ccco2)c1	6.7	22.2	-6.3	-13.5	-21.5	-4.6
O=[N+]([O-])c1cc(S(=O)(=O)Nc2ccccc2)ccc1N1CCN(c2ccccc2)CC1	1.3	49.6*	-12.5	22.1	21.7	33.5
COc1ccc(N(CC(=O)NCc2ccc(F)cc2)C(=O)c2snc(C(N)=O)c2N)cc1	7.5	9.0	-0.9	1.6	-4.8	-11.4
COCCSc1nnc(NC(=O)CCS(=O)(=O)c2ccccc2)s1	88.2*	-0.9	28.5	11.4	27.0	17.1
CCCn1nnc(NC(=O)c2cccc(Cl)c2)n1	-7.2	-2.0	-12.4	-3.9	11.9	7.0
COc1cc2nc(=S)n3[nH]c(CCn4nc(C)cc4C)nc3c2cc1OC	0.6	51.2*	-2.9	6.5	12.8	-0.7
CSCCC(NC(=O)COc1ccccc1)C(=O)N(C)Cc1ccc(SC)cc1 (stereo unspecified)	·	·	-11.8	-29.7	-25.8	9.4
O=C(O)C[C@H](O)C[C@H](O)/C=C/c1c(C2CC2)nc2ccccc2c1-c1ccc(F)cc1	102.9*	-0.9	·	·	·	·
O=C(c1cc(-c2ccccc2)n[nH]1)N1CCc2c([nH]c3ccccc23)C1c1ccccn1 (stereo unspecified)	97.8*	74.8*	13.2	21.9	36.6	27.0
COc1ccc(NC(=O)CSc2nc(O)cc(=O)n2-c2ccccc2OC)cc1	0.1	87.0*	-8.7	9.2	7.8	1.0
Nc1ccc(S(=O)(=O)c2ccccc2)nc1	-1.4	1.8	2.7	0.8	-8.0	-2.7
O=C(c1cc(F)c(F)cc1Cl)N1CCN(S(=O)(=O)c2cccs2)CC1	·	·	·	-0.2	7.5	12.8
Cc1ccc(-c2csc(NC(=O)c3ccc([N+](=O)[O-])o3)n2)cc1	-8.8	55.3*	5.6	-84.5	-139.3	43.5
O=C(Nc1nc2c(Cl)cccc2s1)c1ccc([N+](=O)[O-])o1	-1.6	15.3	16.3	8.5	10.6	26.2
CC(=NNC(=S)N1CCN(c2ccccn2)CC1)c1nccs1	·	·	142.4*	·	·	·
SMILES	Calb FLC	SKKanGAS inh	PfHsp90 set2	TIM10 inh	tim10-1 inh	tim23-1 inh
CN(CCc1ccccc1)C(=O)c1ccc(NC(=O)Cc2ccc(NC(=O)C3CCN(C(=O)c4ccccc4)CC3)cc2)cc1	·	·	-11.4	·	·	·
COc1ccc(/C=C/c2c([N+](=O)[O-])c(=O)n(C)c(=O)n2C)cc1O	-4.4	9.1	-10.5	-7.1	27.9	7.0
CC(C)Cn1c(/C=N/Nc2nc3ccccc3[nH]2)nc2ccccc21	4.4	96.6*	-4.9	·	·	·
CCOC(=O)C1=C(C)NC(C)=C(C(=O)OC)C1c1cccc([N+](=O)[O-])c1 (stereo unspecified)	·	-4.9	11.1	12.0	15.7	22.6
COc1ccc(OC)c(-n2c(CN3CCC(C(N)=O)CC3)nc3ccccc3c2=O)c1	117.3*	·	4.4	2.5	11.7	5.4
O=C(NCCc1ccc(F)cc1)N[C@@H](Cc1ccccc1)C(=O)O	1.4	-2.1	-11.1	-5.9	1.0	-5.3
CCCCCCC(=O)NNC(=O)c1c(O)c2ccccc2n(CC)c1=O	-1.8	111.6*	-4.0	21.1	12.4	34.5
Cc1cccc(NC(=O)CSCC(=O)N(C)Cc2c(F)cccc2Cl)c1	-3.9	-9.0	-16.4	4.4	21.4	22.7
c1ccc(-n2c3ccccc3c3ccccc32)cc1	0.6	58.3*	·	-4.7	0.2	-4.8
Cc1ccc(NC(=O)CSc2nc(O)cc(=O)n2-c2ccc(C)cc2)cc1	17.7	76.6*	14.6	10.4	7.5	12.0
O=C(CN1CCN(c2ccccc2F)CC1)Nc1nnc(C(F)(F)F)s1	85.8*	11.4	11.6	-0.9	-18.4	25.2
O=C1c2cc(O)cc(O)c2C(=O)c2c1cc(O)c([C@@H](CO)CCO)c2O	-6.0	17.2	27.5	3.1	10.3	3.5
CCOC(=O)c1nc(Nc2ccc(Nc3ccccc3)cc2)c2ccccc2n1	26.8	55.9*	-9.7	·	·	·
N[C@@H](Cc1cc(I)c(Oc2ccc(O)c(I)c2)c(I)c1)C(=O)O	·	62.1*!	-11.4	11.0	19.8	31.4
CCCCn1c(N)c(N(CCOC)C(=O)C2CCN(S(=O)(=O)c3ccc(Cl)cc3)CC2)c(=O)[nH]c1=O	-0.6	2.7	-2.5	11.4	16.2	9.9
CC(C)(C)NC(=O)CN(C(=O)c1snc(C(=O)NC2CCCCC2)c1N)c1ccccc1F	-6.0	10.1	-6.4	14.2	26.9	24.8
CCCCN(CC)S(=O)(=O)c1ccc(C(=O)Nc2nnc(-c3cccs3)o2)cc1	-4.3	97.9*	·	-2.6	33.8	-1.0
C=CCOC(=O)c1sc(NC(=O)c2ccco2)nc1C	78.5*	14.9	9.5	23.5	14.6	26.6
CCOc1ccc(NC(=O)c2cc(=O)[nH]c3ccccc23)cc1	-1.4	2.7	2.8	-0.4	-1.4	-2.9
CCCN(C(=O)COC(=O)c1nc2nc(C)cc(C)n2n1)C1CCS(=O)(=O)C1 (stereo unspecified)	·	·	4.9	4.0	13.6	-9.8
COc1ccc2nc(-n3c(O)c(C4=c5ccccc5=NC4=O)[nH]c3=S)sc2c1	-3.0	104.0*	-7.8	·	·	·
O=C(O)CCCC(=O)N1N=C(c2ccccc2)CC1c1cccs1 (stereo unspecified)	8.2	11.0	-11.0	-5.7	-4.2	-0.3
C=CCn1c(SCc2c(C)noc2C)nc2sc3c(c2c1=O)CCCC3	13.4	60.2*	3.9	26.2	18.7	16.5
CCCCc1c(O)nc(SCC(=O)Nc2cccc3ccccc23)n(-c2ccccc2OC)c1=O	83.1*	12.4	-2.2	10.2	7.1	3.6

Source: PubChem BioAssay (several laboratories)
